Rpn11 block = inhibitors of human proteasome Rpn11; 360,000 compounds, 0.59% hits; inhibition, % at 20 µM; human 26S proteasome, Ub4-pepOG fluorescence polarization; 20S core pre-blocked with epoxomicin; AID 588493;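 active = inhibition at 20 µM, scaled to each plate's controls, above about 33%, limit read from the data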
PP5 inh = blocks human protein phosphatase 5 activity | purified PP5c, OMFP substrate fluorescence | inhibition, % at 6.7 µM | 320,000 compounds, 0.18% hits;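 active = inhibition above the campaign's mean inhibition across all tested compounds plus 3 SD, cut at about 9.5% in these data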;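 also: 0% = DMSO only and 100% = 100 µM cantharidin control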
Target sequence (P53041 whole entry, looked up): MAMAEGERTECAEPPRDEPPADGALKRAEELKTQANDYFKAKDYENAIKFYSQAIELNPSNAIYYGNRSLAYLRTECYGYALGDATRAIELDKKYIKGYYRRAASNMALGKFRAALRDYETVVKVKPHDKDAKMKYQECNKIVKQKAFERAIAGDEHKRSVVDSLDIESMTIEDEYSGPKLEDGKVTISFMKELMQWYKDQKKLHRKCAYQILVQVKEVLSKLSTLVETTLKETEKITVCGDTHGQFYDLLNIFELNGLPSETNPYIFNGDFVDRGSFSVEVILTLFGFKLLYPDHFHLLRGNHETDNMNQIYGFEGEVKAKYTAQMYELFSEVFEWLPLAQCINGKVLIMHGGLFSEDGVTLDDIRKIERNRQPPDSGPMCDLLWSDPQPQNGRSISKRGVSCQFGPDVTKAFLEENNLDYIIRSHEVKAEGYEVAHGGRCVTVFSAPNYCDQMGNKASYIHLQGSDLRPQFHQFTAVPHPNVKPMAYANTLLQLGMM
PREPL inhibitor = inhibitors of human prolyl oligopeptidase-like enzyme PREPL | inhibition, % at 5.96 µM | AID 2751 | 320,000 compounds, 0.68% hits | Q4J6C6 | recombinant PREPL, fluorescence polarization activity-based probe;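 also: 0% = enzyme with DMSO and 100% = wells lacking enzyme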
NadD block = blocks S. aureus nicotinate mononucleotide adenylyltransferase. purified NadD enzyme, colorimetric absorbance read-out. inhibition, % at 20 µM. 360,000 compounds, 0.78% hits. AID 602399; in the data active = inhibition above about 26%
PP1 counter = PP1-alpha (human) inhibition in PP5 counter-screen | P62136 | purified PP1alpha, OMFP fluorescence | inhibition, % at 6.7 µM | 320,000 compounds, 0.9% hits | AID 2235;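 active = inhibition above the mean inhibition of all tested compounds plus 3 SD, computed separately for each screening campaign, cut at about 15% in these data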
PREPL inh cf = confirmation of human PREPL enzyme inhibitors; shares compounds with PREPL inhibitor; recombinant PREPL, fluorescence polarization activity probe; inhibition, % at 5.96 µM; 2,000 compounds, 67% hits;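 also: 0% = protein with DMSO and 100% = wells lacking protein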
Active calls of the source: *. An excerpt weighted towards active compounds, which were near 2.4% of everything screened. Rule as the data show it, unless noted: active = inhibition above about 43%; inactive = the rest.

Cc1c(CCOC(=O)c2ccc(Cl)cc2Cl)sc[n+]1CC(=O)c1ccccc1 was read as Rpn11 block 11.5, PREPL inhibitor -17.4 and NadD block 15.0.
For Cc1ccc2sc(N(CCCN(C)C)C(=O)CCS(=O)(=O)c3ccccc3)nc2c1C the results were Rpn11 block -20.0, PP5 inh 0.2, PREPL inhibitor -24.1, NadD block -2.2 and PP1 counter 1.0.
Screening COc1cccc(OCCn2cc(/C=N/NC(=O)c3ccncc3)c3ccccc32)c1 returned Rpn11 block -9.4, PP5 inh 3.4, PREPL inhibitor 50.2*, NadD block 0.6, PP1 counter 1.7 and PREPL inh cf 33.4.
Cn1c(=O)[nH]c(=O)c2c1nc(CN1CCN(c3cccc(Cl)c3)CC1)n2CCN1CCOCC1 was read as Rpn11 block -7.5, PP5 inh -0.3, PREPL inhibitor 46.3*, NadD block -3.6, PP1 counter 2.4 and PREPL inh cf 42.0.
CC(C)N1CC2(CC(c3ccccc3C(F)(F)F)=NO2)CN1C(=O)c1ccco1 (stereo not drawn) was read as Rpn11 block -0.7 and NadD block 2.1.
Screening Cc1ccc(C)c(NC(=O)COC(=O)c2cccc3c2C(=O)c2ccccc2C3=O)c1 returned Rpn11 block 2.5, PP5 inh 1.8, PREPL inhibitor 60.1*, NadD block 5.7, PP1 counter 10.3 and PREPL inh cf 47.0*.
Screening CCn1c(C)cc(/C=C2/SC(=S)NC2=O)c1C returned Rpn11 block 15.2, PP5 inh -1.0, PREPL inhibitor 6.2, NadD block -4.0 and PP1 counter 1.7.
Screening Cc1ccc2nc(/C(C#N)=C/c3ccc(O)c(O)c3)[nH]c2c1 returned PP5 inh 7.1, PREPL inhibitor 32.9, NadD block 7.3 and PP1 counter 5.6.
Screening COc1ccc(-n2c(C)cc(-c3csc(N)n3)c2C)cc1 returned Rpn11 block 12.1, PP5 inh 0.6, PREPL inhibitor 43.3*, NadD block 33.2*, PP1 counter 17.2* and PREPL inh cf 27.8.
Cc1[nH]c(C)c(S(=O)(=O)NCCc2ccc(S(N)(=O)=O)cc2)c1C(=O)N1CCCC1 was read as Rpn11 block 5.7, PP5 inh 2.1, PREPL inhibitor 53.9*, NadD block -0.7, PP1 counter 1.5 and PREPL inh cf 12.7.
Screening COc1ccc2c(c1)[nH]c1c(N3CCN(Cc4ccc5c(c4)OCO5)CC3)ncnc12 returned Rpn11 block 4.0, PP5 inh 1.7, PREPL inhibitor 66.9*, NadD block 17.3, PP1 counter 2.0 and PREPL inh cf 64.0*.
`NC(=O)C1CC(=O)N(c2ccc(OCc3ccc(Cl)cc3Cl)cc2)C1` (stereo not drawn) gave Rpn11 block 3.8, PP5 inh -0.2, PREPL inhibitor 47.3*, NadD block 6.4, PP1 counter 0.7 and PREPL inh cf 43.0.
For CCCC(=O)N1CCC1(C)C(=O)Nc1ccc(OC(F)F)cc1 (stereo not drawn) the results were Rpn11 block -1.5 and NadD block 3.8.
`COc1cc(C2CC(=O)Oc3c(C(CCN4CCCC(C)C4)c4ccc(N(C)C)cc4)c(OC)cc(OC)c32)cc(OC)c1OC` (stereo not drawn) gave Rpn11 block -1.4, PP5 inh 4.5, PREPL inhibitor 46.3*, NadD block 3.9, PP1 counter 2.2 and PREPL inh cf 52.0*.
`COc1ccc(NC(=O)C2CCN(S(=O)(=O)c3c(C)noc3/C=C/N(C)C)CC2)cc1` gave Rpn11 block -10.7, PP5 inh 3.0, PREPL inhibitor 6.2, NadD block -3.1 and PP1 counter 4.1.
N#CCSc1nc2ccccc2c(=O)n1CC1CCCC1 was read as Rpn11 block 14.3, PP5 inh -0.2, PREPL inhibitor 12.1, NadD block -0.8 and PP1 counter 2.5.
COc1ccc(Nc2nc(N3CCCC3)c3ccccc3n2)cc1 was read as Rpn11 block -5.6, PP5 inh 4.2, PREPL inhibitor 76.8*, NadD block 1.5, PP1 counter 12.1 and PREPL inh cf 62.5*.
For CCCCCN(C(=O)CCC(=O)OCCOc1cccc(C)c1)c1c(N)n(CCCC)c(=O)[nH]c1=O the results were Rpn11 block 0.4, PP5 inh 0.3, PREPL inhibitor 1.8, NadD block -6.6 and PP1 counter -5.9.
CCN1/C(=C/c2ccc3cc(C)ccc3[n+]2CC)Sc2ccccc21 was read as PP5 inh 1.2, PREPL inhibitor 64.8*, NadD block 16.7, PP1 counter 7.7 and PREPL inh cf 57.5*.

Source: PubChem (several laboratories)
